# Laboratory results taken from PubChem BioAssay AID1376 (SRMLSC, 2008).
# About 530 (0.24%) of roughly 220,000 compounds were called active. Cut-off read from the data, not from the text of the source: active = inhibition above about 13%; inconclusive = no clear call, values can overlap the other calls; inactive = below that. Only a selection was taken, and actives are over-represented in it overall. Results with a measured potency or affinity are listed apart.
# Molecular target: Bifunctional protein GlmU (Mycobacterium tuberculosis (strain ATCC 25618 / H37Rv)) (UniProt P9WMN3)
# Sequence (P9WMN3 whole entry, looked up): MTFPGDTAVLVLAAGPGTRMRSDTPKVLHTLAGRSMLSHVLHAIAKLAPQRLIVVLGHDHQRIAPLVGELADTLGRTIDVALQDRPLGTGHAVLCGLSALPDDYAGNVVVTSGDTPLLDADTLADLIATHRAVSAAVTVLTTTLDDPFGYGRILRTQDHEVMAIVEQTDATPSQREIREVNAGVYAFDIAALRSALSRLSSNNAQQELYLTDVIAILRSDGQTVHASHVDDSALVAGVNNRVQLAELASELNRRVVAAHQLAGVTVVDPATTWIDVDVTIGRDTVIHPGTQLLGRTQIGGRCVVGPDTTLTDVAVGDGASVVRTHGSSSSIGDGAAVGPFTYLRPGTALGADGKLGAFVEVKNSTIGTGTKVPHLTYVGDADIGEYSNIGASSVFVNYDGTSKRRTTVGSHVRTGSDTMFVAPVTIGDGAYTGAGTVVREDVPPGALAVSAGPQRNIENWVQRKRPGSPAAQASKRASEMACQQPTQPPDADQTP
# Experiment: inhibition of mycobacterial GlmU enzyme – biochemical, glucosamine-1-phosphate acetyltransferase (AID 1376);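 note: 0% = complete reaction with vehicle and 100% = reaction without substrate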
# Conditions: M. tuberculosis GlmU acetyltransferase enzyme assay; active compounds read high;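 tested at 30 µM in the primary screen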
row,SMILES,inhibition
1,CCc1c(C)sc(NC(=O)OC)c1C(=O)N1CCOCC1,2.3% (inactive)
2,CC(=O)NCc1c(Cl)cccc1-n1cccc1,-2.69% (inactive)
3,O=C(O)CC(C(=O)Nc1ccc(Cl)c(Cl)c1)C1CCCO1 (stereo not drawn),5.87% (inactive)
4,Nc1nc(N)c(N=Nc2ccc(C(=O)O)cc2)c(N)n1,13.1% (active)
5,COc1cccc(C2C3=C(Nc4[nH]n(-c5ccccc5)c(=O)c42)c2ccccc2C3=O)c1 (stereo not drawn),-1.89% (inactive)
6,COc1ccccc1Nc1nc(N)nc(CSCCO)n1,1.91% (inactive)
7,Cc1ccc(N2C(=O)NC(=O)/C(=C/c3ccc(-c4ccc(C(=O)O)c(Cl)c4)o3)C2=O)cc1,6.82% (inactive)
8,N#Cc1c(-n2cccc2)cccc1-n1cccc1,9.31% (inactive)
9,O=C1[C@H]2C(c3ccccc3)=NN(c3ccccc3)[C@H]2C(=O)N1c1ccccc1,14.2% (active)
10,CCOC(=O)N1CCN(C(=O)CN(c2ccc(OCc3ccccc3)cc2)S(C)(=O)=O)CC1,4.38% (inactive)
11,COC(=O)Nc1ccc(S(=O)(=O)NCCCCCC(=O)O)cc1,-5.41% (inactive)
12,O=C(O)c1cccc(S(=O)(=O)N2CCN(C(c3ccccc3)c3ccccc3)CC2)c1,-1.93% (inactive)
13,Cc1sc2ncnc(OCC(=O)N3CCN(S(=O)(=O)c4ccccc4)CC3)c2c1C,-1.45% (inactive)
14,O=C(NCCO)C(c1ccccc1)c1ccccc1,-1.82% (inactive)
15,CCOC(=O)c1cnc(SCC#N)nc1N,0.91% (inactive)
16,CN1CCSc2ccc(C(=O)Nc3cc(F)ccc3F)cc21,-5.68% (inactive)
17,CCC(c1nnnn1CCC(C)C)N1CCC(C(N)=O)CC1 (stereo not drawn),2.94% (inactive)
18,CC1CC(C)(C)NC(=S)N1CCCC(=O)NCc1ccccc1 (stereo not drawn),-0.79% (inactive)
19,O=C(Nc1ccc(SC(F)F)cc1)c1ccc(F)cc1,2.04% (inactive)
20,O=C(c1cc(-c2ccc(Cl)cc2)on1)N1CCOCC1,3.17% (inactive)
21,CCc1ccc(Nc2nc3ccccc3c(=O)s2)cc1,-0.12% (inactive)
22,COc1ccccc1C1=NN(C2=NN=C(N)Cc3ncnn32)C(O)(C(F)(F)F)C1 (stereo not drawn),-7.53% (inactive)
23,CNc1ccc(/C=C(\C#N)c2ccccn2)cc1[N+](=O)[O-],13.2% (active)
24,O=C(NNS(=O)(=O)c1cc(Cl)cc(Cl)c1)c1sccc1-n1cccc1,13.9% (active)
25,CCn1c(C)cc(/C=C2/SC(=S)NC2=O)c1C,1.44% (inactive)

row,SMILES,inhibition
1,Cc1ccc(NC(=O)CN2C(=O)NC3(CCc4ccccc43)C2=O)cc1Cl (stereo not drawn),2.43% (inactive)
2,O=C1OC(c2cccs2)=N/C1=C/c1ccc(-c2cccc(C(=O)O)c2)o1,18.7% (active)
3,O=c1oc2ccccc2c(Nc2cccc(O)c2)c1[N+](=O)[O-],1.89% (inactive)
4,COc1ccc(NC(=O)C(c2ccccc2)c2ccccc2)cn1,-4.39% (inactive)
5,O=C1CCCN1c1cc(Cl)cc(Cl)c1,0.87% (inactive)
6,CCOc1ccc(N=Nc2c(=O)[nH]n3c(=O)c4c([nH]c23)CCCC4)cc1,4.96% (inactive)
7,N#Cc1ccccc1NC1=CC(=O)CCC1,-6.37% (inactive)
8,c1ccc(CSc2nnc(-c3ccco3)n2Cc2ccco2)cc1,13% (active)
9,COC(=O)/C(C(C)=O)=C(/C=C/C=C/N(C)C)N(C)C,6.24% (inactive)
10,CC12CCC(C(=O)NCc3ccccc3Cl)(OC1=O)C2(C)C (stereo not drawn),0.28% (inactive)
11,CCc1c(O)nc(SCC(=O)NCc2ccco2)[nH]c1=O,-0.2% (inactive)
12,N#Cc1cc(N)ccc1-n1cccc1,13.7% (active)
13,CCOc1ccc(NC(=O)CSc2n[nH]c(N)n2)c([N+](=O)[O-])c1,0.6% (inactive)
14,CC(C)Oc1ccc(C(=O)Nc2ccc(N3CCCC3)cc2)cc1,2.23% (inactive)
15,O=C(/C=C/c1ccco1)Nc1ccccc1N1CCCC1,-0.88% (inactive)
16,O=C(CSc1ncn[nH]1)NCCOc1ccccc1,-0.55% (inactive)
17,Cc1cc2c3ccccc3ncn2n1,4.82% (inactive)
18,COc1cccc(OCC(Cn2cnc3ccccc32)OC(C)=O)c1 (stereo not drawn),-0.44% (inactive)
19,COc1nc(-c2ccccc2)ccc1-c1noc(-c2cccs2)n1,-3.99% (inactive)
20,COc1cc(C(=O)N2CCN=C2c2ccccc2)cc(OC)c1OC,-4.46% (inactive)
21,Cc1cc(C)c(C#N)c(SCC(=O)c2ccc(Cl)cc2Cl)n1,14.2% (active)
22,O=c1oc2ccccc2c(Nc2ccc(O)cc2)c1[N+](=O)[O-],13.3% (active)
23,CC(=O)N(C)N1c2ccccc2CCc2ccccc21,-8.48% (inactive)
24,CC(NC(=O)c1ccco1)C1COc2ccccc2O1 (stereo not drawn),1.62% (inactive)
25,COc1ccccc1C(=O)NCCCN1CCCC1=O,-0.52% (inactive)

row,SMILES,inhibition
1,CC(C)Oc1ccc(C2CCC(=O)NC2=O)cc1 (stereo not drawn),13.8% (active)
2,Cc1nn(Cc2ccc(Cl)cc2)c(=O)n1N(C)c1ncc(C(F)(F)F)cc1Cl,-1.59% (inactive)
3,O=C(CN(CC1CCCO1)C(=O)CNS(=O)(=O)c1ccc(Cl)cc1)NCC1CCCO1 (stereo not drawn),-2.4% (inactive)
4,CCOc1ccccc1N1CSC2=C(C#N)C(c3c(OC)ccc4ccccc34)CC(=O)N2C1 (stereo not drawn),3.43% (inactive)
5,CC(C)CCN(CCC(C)C)C(=O)Cc1c(O)c2ccccc2[nH]c1=O,-2.47% (inactive)
6,Cc1c(C(=O)OCCOc2ccccc2)[nH]c2c1C(=O)CCC2,2.56% (inactive)
7,CC12CCC(C(=O)NNc3ccccc3)(OC1=O)C2(C)C (stereo not drawn),-5.23% (inactive)
8,Cc1ccc(SC(C)c2nc(-c3ccncc3)no2)cc1 (stereo not drawn),5.19% (inactive)
9,CSC1=NSC2=NC(=O)/C(=C\c3coc4ccccc4c3=O)C(=N)N12,7.97% (inactive)
10,COc1cc(/C=N/N2C(=O)CSC2=S)ccc1O,-0.65% (inactive)
11,COc1cc(CNCCN(C)C)c(Br)cc1OCC(=O)NCc1ccccc1,-1.96% (inactive)
12,COc1cccc(NS(=O)(=O)c2ccc3c(c2)C2C=CCC2C(c2ccc(C(=O)O)cc2)N3)c1 (stereo not drawn),13.1% (active)
13,COc1ccc(-c2noc(C3CCCN(S(=O)(=O)c4cccc(Cl)c4C)C3)n2)cc1OC (stereo not drawn),1.44% (inactive)
14,Cc1noc(NS(=O)(=O)c2ccc(N/C=C\C(=O)c3ccncc3)cc2)c1C,3.38% (inactive)
15,COc1ccc(C2(C)NC(=O)N(CC(=O)Nc3ccc(-c4nc5ccc(C)cc5s4)cc3)C2=O)cc1 (stereo not drawn),-4.16% (inactive)
16,CC(=O)Oc1ccccc1N(C(C)=O)S(=O)(=O)c1cccc([N+](=O)[O-])c1,2.75% (inactive)
17,CN1CCc2nc(SCc3cccc(Br)c3)c(C#N)cc2C1,13% (active)
18,CC(=O)c1ccc(N2CCN(C(=O)/C=C/c3ccc4ccccc4n3)CC2)cc1,0.1% (inactive)
19,COc1ccc(C)cc1NC(=O)NC(C)c1ccncc1 (stereo not drawn),-4.98% (inactive)
20,O=C(CN(CC1CCCO1)S(=O)(=O)c1ccc(S(=O)(=O)NCC2CCCO2)cc1)Nc1ccccc1 (stereo not drawn),5.97% (inactive)
21,Nc1nc(=S)c2ncn(C3OC(CO)C(O)C3O)c2[nH]1 (stereo not drawn),20.9% (active)
22,CCOc1c(C#N)c(C#N)c2nc(C)cc(C)n12,-3.28% (inactive)
23,Cc1csc(N/N=C/c2ccc(O)c([N+](=O)[O-])c2)n1,13.8% (active)
24,O=C(NNC(=S)NC(=O)c1cccnc1)c1ccccc1,-2.11% (inactive)
25,CCCn1c(SCc2ccon2)nc2ccccc2c1=O,1.08% (inactive)

row,SMILES,inhibition
1,Cn1c(SCC(=O)N/N=C/C=C\c2ccco2)nc2ccccc21,-4.83% (inactive)
2,COc1cc(CNn2cn[nH]c2=S)cc(Cl)c1OCc1ccccc1,-2.33% (inactive)
3,CN(NC(=O)Nc1ccccc1)c1cnn(C)c(=O)c1Cl,4.46% (inactive)
4,CN(C)CC(C)(C)CN=Cc1c(O)[nH]c2ccccc12,-4.17% (inactive)
5,CCCN1C(=O)c2cc(C(=O)Nc3ccccc3OC)ccc2C1Nc1ccccc1OC (stereo not drawn),-4.43% (inactive)
6,CCC(=NC(C)c1ccccc1)c1c(O)n(C)c(=O)n(C)c1=O (stereo not drawn),-3.09% (inactive)
7,COC(=O)Cc1c(O)ccn(Cc2ccc3c(c2)OCO3)c1=O,-0.24% (inactive)
8,Cc1ccccc1NC(=O)CN1C(=O)S/C(=C\c2ccc(-c3cccc(C(=O)O)c3C)o2)C1=O,-5.01% (inactive)
9,CCOC(=O)CNC(=O)CSc1nc2sc(C)c(C)c2c(=O)n1C,15% (active)
10,CCc1ccc(NS(=O)(=O)c2ccc3[nH]cc(C(=O)N(C)Cc4ccco4)c(=O)c3c2)cc1,1.75% (inactive)
11,O=c1[nH][nH]c2c(N=Cc3ccccc3O)ccc(F)c12,28.6% (active)
12,CC(C)S(=O)(=O)C1=NSC2=NC(=O)/C(=C\c3ccc(-c4ccccc4)o3)C(=N)N21,4.83% (inactive)
13,O=[N+]([O-])c1ccc2nccn2c1,2.74% (inactive)
14,O=C(NCCC1CC1(Cl)Cl)Nc1ccccc1 (stereo not drawn),2.82% (inactive)
15,Cc1ccc(N2C(=O)NC(=O)/C(=C\c3ccoc3)C2=O)cc1,0.76% (inactive)
16,COc1cc(S(=O)(=O)N2CCOCC2)ccc1NC(=O)CSc1nnc(N)s1,10.7% (inactive)
17,COc1ccc(/C=C2\SC(=O)N(CC(=O)NNC(=O)c3ccccc3O)C2=O)cc1,6.62% (inactive)
18,CCOc1cc(S(=O)(=O)NCCc2ccccc2C)c(OCC)cc1-n1cnnn1,1.72% (inactive)
19,CCCN(Cc1cc2ccccc2[nH]c1=O)C(=O)c1cccc([N+](=O)[O-])c1,-2.01% (inactive)
20,O=C(NCCc1ccccn1)c1cccc(S(=O)(=O)N2CCc3ccccc32)c1,2.85% (inactive)
21,Cn1cccc1/C=C1/C(=O)NC(=O)N(Cc2ccc(F)cc2)C1=O,-4.26% (inactive)
22,CCCSc1nc2c(c(=O)[nH]c(=O)n2C)n1CC(O)COc1ccccc1 (stereo not drawn),14.1% (active)
23,Cc1cc2ccccc2c(=O)n1CC(=O)NCC(=O)N1CCN(c2ccccc2F)CC1,-1.95% (inactive)
